By AC50 is commonly meant the midpoint of the concentration-response curve, whichever way the signal moves.

We go through eight compounds from PubChem BioAssay (EPA / NIEHS).

Structures are written as SMILES. Active and inactive are the calls of the source. Rule for the calls: active = hit-call score of the fitted dose curve at least 0.9, where 1 is the maximum; inactive = score below 0.9.

Assay [1] can be described thus: ATG_E_Box_CIS: Attagene CIS-FACTORIAL HepG2 Assay for human Enhancer Box (E-box) (AID 2282936). The conditions noted are these: HepG2 E-box cis-reporter transcription, actives raise or lower the signal. An outline of the steps:
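Cells: HepG2 (human liver), transient MRTU transfection. Exposure 24 h. RNA → oligo(dT) RT → PCR → 6-FAM label → HpaI → CE. Activity fitted both directions relative to DMSO.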

Assay [2] in a line: ATG_M_61_CIS: Attagene CIS-FACTORIAL HepG2 Assay for M61 Transcription Factor (Internal Marker) (AID 2282937). The note with it: HepG2 Attagene CIS-FACTORIAL M61 internal marker reporter; actives raise or lower the signal. An outline of the steps:
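Readout: fluorescent reporter mRNA fragments resolved by capillary electrophoresis after RT-PCR. Transiently transfected human HepG2 cells carried MRTU constructs reporting endogenous TF activity; 24 h chemical exposure; gain or loss of signal fitted relative to DMSO.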

A short description of assay [3]: ATG_M_19_CIS: Attagene CIS-FACTORIAL HepG2 Assay for M19 Transcription Factor (Internal Marker) (AID 2282939). The conditions noted are these: HepG2 Attagene CIS-FACTORIAL M19 internal marker reporter; actives raise or lower the signal. The method, boiled down: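 Chemical-treated HepG2 (24 h) with MRTU constructs; reporter transcripts detected by fluorescent RT-PCR fragment analysis on capillary electrophoresis. Internal background marker, DMSO as baseline.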

Assay [4] can be described thus: ATG_ERE_CIS: Attagene CIS-FACTORIAL HepG2 Assay for Estrogen Response Element (ERE) (AID 2282940). The conditions noted are these: HepG2 ERE cis-reporter, Attagene RNA transcript; actives raise or lower the signal. An outline of the steps:
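Human liver cells (HepG2) bearing transiently transfected, promoter-regulated reporter units were exposed 24 h. Reporter mRNA induction was detected by capillary electrophoresis of labelled RT-PCR products and fitted bidirectionally to DMSO.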

Assay [5] is described as follows: ATG_Ets_CIS: Attagene CIS-FACTORIAL HepG2 Assay for human Erythroblast Transformation Specific (ETS) (AID 2282941). The note with it: HepG2 ETS cis-reporter transcription, actives raise or lower the signal. The method, boiled down: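 Steps: transfect HepG2 with multiple reporter units; treat compound 24 h; isolate RNA, DNase-treat, reverse-transcribe; PCR-amplify, label with 6-FAM, digest with HpaI; separate by capillary electrophoresis. Activity fitted both directions versus DMSO.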

For assay [6], the target named is Hepatocyte nuclear factor 3-beta (Homo sapiens) (UniProt Q9Y261). As to the kind of experiment: ATG_FoxA2_CIS: Attagene CIS-FACTORIAL HepG2 Assay for human Forkhead box A2 (FOXA2) (AID 2282942). The conditions noted are these: HepG2 cis-reporter transcription factor activity, 24 h; actives raise or lower the signal. The method, boiled down:
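Readout: fluorescent reporter transcripts resolved by capillary electrophoresis after RT-PCR. Transiently transfected HepG2, 24 h compound exposure, endogenous TF activity at cis promoter elements. Gain or loss of signal fitted relative to DMSO.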

The nature of assay [7]: ATG_FoxO_CIS: Attagene CIS-FACTORIAL HepG2 Assay for human Forkhead box O (FoxO) (AID 2282943). The note with it: HepG2 Attagene cis-reporter, FoxO element, mRNA; actives raise or lower the signal. An outline of the steps:
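Human hepatoma HepG2 cells carry transiently introduced reporter transcription units controlled by cis promoter elements. Chemical treatment lasted 24 h, and mRNA signal was compared with DMSO.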

The nature of assay [8]: ATG_GATA_CIS: Attagene CIS-FACTORIAL HepG2 Assay for human GATA Binding Protein (AID 2282944). The note with it: HepG2 GATA cis-element reporter, Attagene multiplex mRNA; actives raise or lower the signal. An outline of the steps:
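Transfected cis-reporter HepG2 cells were treated with chemicals for 24 hours. Total RNA was then converted to cDNA, amplified with reporter-specific primers and analysed by fluorescent capillary electrophoresis, using DMSO-treated wells as baseline.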

Assay [9] is described as follows: ATG_GLI_CIS: Attagene CIS-FACTORIAL HepG2 Assay for human Zinc Finger Protein GLI1 (AID 2282945). The note with it: HepG2, Attagene cis-factorial reporter mRNA, GLI element; actives raise or lower the signal. The method, boiled down: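 Bidirectional curve fits relative to DMSO, using reporter mRNA levels from RT-PCR plus capillary electrophoresis. Cells were HepG2 transiently carrying cis-regulated reporter constructs, harvested 24 h after dosing.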

The target in assay [10] is Bile acid receptor (Homo sapiens) (UniProt Q96RI1). The experiment in a line: ATG_IR1_CIS: Attagene CIS-FACTORIAL HepG2 Assay for human Nuclear Receptor Subfamily 1 Group H Member 4 (NR1H4), IR1 submotif (AID 2282946). The note with it: IR1 reporter transcription, actives raise or lower the signal. An outline of the steps:
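Cells (human HepG2) carry transiently transfected cis-promoter reporter transcription units. Compounds are incubated 24 h, total RNA is reverse-transcribed and amplified, and labelled fragments are resolved by capillary electrophoresis. Curves use DMSO as baseline.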

Assay [11] is described as follows: ATG_GRE_CIS: Attagene CIS-FACTORIAL HepG2 Assay for human Glucocorticoid Response Elements (GRE) (AID 2282947). The note with it: HepG2 GRE cis-reporter, Attagene multiplex mRNA; actives raise or lower the signal. The method, boiled down: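 Transient MRTU transfection of human HepG2 liver cells; cis-regulated reporters report endogenous factors. 24 h dosing → RNA isolation → RT-PCR → 6-FAM primer extension → HpaI cut → CE fragment analysis. Bidirectional fit, DMSO negative control.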

The nature of assay [12]: ATG_ISRE_CIS: Attagene CIS-FACTORIAL HepG2 Assay for human Interferon Regulatory Factor 1 (IRF1) binding to an Interferon-Stimulated Response Element (ISRE) (AID 2282948). The note with it: HepG2 ISRE cis-reporter (Attagene), mRNA transcription readout; actives raise or lower the signal. The method, boiled down:
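Transfected HepG2 (multiple reporter transcription units, cis elements) dosed 24 h. RNA → oligo(dT) RT → PCR → 6-FAM primer extension → HpaI → CE. DMSO = negative control/baseline.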

The nature of assay [13]: ATG_M_32_CIS: Attagene CIS-FACTORIAL HepG2 Assay for M32 Transcription Factor (Internal Marker) (AID 2282949).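 Note: background control marker of the multiplexed CIS panel rather than a real target.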 The conditions noted are these: HepG2 Attagene cis-factorial M32 reporter, mRNA; actives raise or lower the signal. An outline of the steps: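 HepG2 cells transiently transfected with multiplexed cis-regulated reporter units, dosed 24 h. Reporter mRNA quantified by RT-PCR, 6-FAM labelling, HpaI digestion and capillary electrophoresis; bidirectional fit vs DMSO.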

Assay [14] in a line: ATG_M_06_CIS: Attagene CIS-FACTORIAL HepG2 Assay for M06 Transcription Factor (Internal Marker) (AID 2282950). The conditions noted are these: HepG2 Attagene CIS-FACTORIAL M06 internal marker reporter; actives raise or lower the signal. The method, boiled down: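 Cells (HepG2, transiently carrying cis-driven reporter units) receive chemical for 24 h before RNA isolation. Reporter cDNA is PCR-amplified, FAM-labelled by primer extension, HpaI-digested and sized on a capillary analyser.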

The target of assay [15] is Hypoxia-inducible factor 1-alpha (Homo sapiens) (UniProt Q16665). As to the kind of experiment: ATG_HIF1a_CIS: Attagene CIS-FACTORIAL HepG2 Assay for human Hypoxia Inducible Factor 1 (HIF1A) (AID 2282951). The conditions noted are these: HepG2 Attagene cis-factorial HIF1a reporter transcription; actives raise or lower the signal. The method, boiled down: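 RT-PCR/capillary electrophoresis fluorescence readout of reporter transcripts from endogenous-TF-driven cis elements in transfected HepG2 cells, 24 h exposure; activity fitted in both directions against DMSO controls.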
Sequence of Hypoxia-inducible factor 1-alpha (Homo sapiens) (Q16665 whole entry, looked up): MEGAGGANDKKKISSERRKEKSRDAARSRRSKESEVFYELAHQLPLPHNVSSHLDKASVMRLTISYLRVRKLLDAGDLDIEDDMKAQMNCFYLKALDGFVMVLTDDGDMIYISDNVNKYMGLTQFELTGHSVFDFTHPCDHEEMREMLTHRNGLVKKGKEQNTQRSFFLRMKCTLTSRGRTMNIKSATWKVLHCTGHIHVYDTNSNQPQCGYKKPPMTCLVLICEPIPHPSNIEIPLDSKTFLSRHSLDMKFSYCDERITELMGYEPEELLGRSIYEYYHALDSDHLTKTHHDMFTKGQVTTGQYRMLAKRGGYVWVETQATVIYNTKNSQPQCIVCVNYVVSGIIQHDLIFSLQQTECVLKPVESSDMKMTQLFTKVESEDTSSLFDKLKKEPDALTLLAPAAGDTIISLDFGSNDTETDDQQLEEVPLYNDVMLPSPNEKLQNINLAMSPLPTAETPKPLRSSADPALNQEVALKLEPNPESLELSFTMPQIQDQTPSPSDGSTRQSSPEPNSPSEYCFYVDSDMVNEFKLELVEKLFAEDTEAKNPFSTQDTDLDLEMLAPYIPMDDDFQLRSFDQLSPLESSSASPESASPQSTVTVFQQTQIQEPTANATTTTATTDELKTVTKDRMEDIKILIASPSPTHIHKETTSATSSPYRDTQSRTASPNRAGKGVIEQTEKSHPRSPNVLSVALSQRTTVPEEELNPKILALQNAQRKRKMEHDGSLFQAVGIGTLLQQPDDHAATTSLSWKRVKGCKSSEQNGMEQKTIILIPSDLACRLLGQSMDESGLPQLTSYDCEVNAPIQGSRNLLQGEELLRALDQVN

Assay [16] concerns the target Hepatocyte nuclear factor 6 (Homo sapiens) (UniProt Q9UBC0). As to the kind of experiment: ATG_HNF6_CIS: Attagene CIS-FACTORIAL HepG2 Assay for human Hepatocyte Nuclear Factor 6 (HNF6) (AID 2282952). The note with it: HepG2 Attagene cis-factorial HNF6 reporter transcription; actives raise or lower the signal. An outline of the steps: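 HepG2 cells transiently transfected with cis-element-driven multiple reporter transcription units, dosed 24 h; reporter mRNA quantified by RT-PCR, FAM primer extension, HpaI digestion and capillary electrophoresis; bidirectional fit versus DMSO baseline.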

For assay [17], the target named is Heat shock factor protein 1 (Homo sapiens) (UniProt Q00613). The experiment in a line: ATG_HSE_CIS: Attagene CIS-FACTORIAL HepG2 Assay for human Heat Shock Transcription Factor 1 (HSE) (AID 2282953). The conditions noted are these: HepG2 HSE cis-reporter, Attagene RNA transcription; actives raise or lower the signal. The method, boiled down: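 Liver-derived HepG2 cells carry transiently introduced multiple reporter units governed by cis promoters. Reporter RNA measured 24 h post-dose through reverse transcription, PCR amplification, fluorescent labelling and capillary electrophoresis, normalised to DMSO.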
Sequence of Heat shock factor protein 1 (Homo sapiens) (Q00613 whole entry, looked up): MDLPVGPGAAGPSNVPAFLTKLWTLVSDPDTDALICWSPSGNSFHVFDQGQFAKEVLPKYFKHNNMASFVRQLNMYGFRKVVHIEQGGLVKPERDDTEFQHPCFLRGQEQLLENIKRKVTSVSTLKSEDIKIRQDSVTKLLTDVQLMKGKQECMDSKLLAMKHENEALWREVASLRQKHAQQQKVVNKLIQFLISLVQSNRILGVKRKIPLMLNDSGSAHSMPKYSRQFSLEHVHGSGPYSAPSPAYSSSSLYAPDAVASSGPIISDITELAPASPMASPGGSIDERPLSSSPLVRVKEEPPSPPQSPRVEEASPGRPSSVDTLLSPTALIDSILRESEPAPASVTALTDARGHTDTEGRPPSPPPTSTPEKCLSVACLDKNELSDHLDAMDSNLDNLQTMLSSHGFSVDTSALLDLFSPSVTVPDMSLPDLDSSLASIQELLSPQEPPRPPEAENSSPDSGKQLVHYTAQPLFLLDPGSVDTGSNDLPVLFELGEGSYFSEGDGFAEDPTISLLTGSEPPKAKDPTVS

Assay [18] is described as follows: ATG_MRE_CIS: Attagene CIS-FACTORIAL HepG2 Assay for human Metal Responsive Element (MRE) (AID 2282954). The note with it: HepG2 MRE cis-reporter transcription, Attagene multiplex; actives raise or lower the signal. An outline of the steps: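 Transient MRTU transfection of HepG2 (FuGene 6); 24 h dosing; total RNA → oligo(dT) RT, PCR, 6-FAM primer extension, HpaI cut, CE. Bidirectional fit vs DMSO.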

Assay [19] can be described thus: ATG_PBREM_CIS: Attagene CIS-FACTORIAL HepG2 Assay for human Phenobarbital-responsive Enhancer Module (PBREM) (AID 2282955). The note with it: HepG2 PBREM cis-reporter, Attagene multiplexed transcription; actives raise or lower the signal. The method, boiled down: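 Reporter mRNA read by RT-PCR, 6-FAM primer extension, HpaI digestion and capillary electrophoresis. Transfected HepG2 cells, 24 h compound exposure. Gain or loss of signal fitted bidirectionally relative to DMSO baseline.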

Sequence of Bile acid receptor (Homo sapiens) (Q96RI1 whole entry, looked up, the tested form may be a part): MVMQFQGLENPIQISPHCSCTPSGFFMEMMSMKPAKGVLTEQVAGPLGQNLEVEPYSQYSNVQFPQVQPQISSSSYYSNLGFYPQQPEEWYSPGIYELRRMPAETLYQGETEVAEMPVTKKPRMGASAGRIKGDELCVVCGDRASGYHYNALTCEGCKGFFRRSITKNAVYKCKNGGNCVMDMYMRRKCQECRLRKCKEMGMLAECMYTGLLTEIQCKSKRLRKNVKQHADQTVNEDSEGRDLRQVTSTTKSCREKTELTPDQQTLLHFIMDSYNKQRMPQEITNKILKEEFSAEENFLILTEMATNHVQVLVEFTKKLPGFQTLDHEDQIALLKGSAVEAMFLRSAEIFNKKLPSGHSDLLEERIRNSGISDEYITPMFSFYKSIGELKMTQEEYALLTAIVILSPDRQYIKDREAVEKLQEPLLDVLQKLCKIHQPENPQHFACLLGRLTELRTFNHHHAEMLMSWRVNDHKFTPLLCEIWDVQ
Sequence of Hepatocyte nuclear factor 3-beta (Homo sapiens) (Q9Y261 whole entry, looked up): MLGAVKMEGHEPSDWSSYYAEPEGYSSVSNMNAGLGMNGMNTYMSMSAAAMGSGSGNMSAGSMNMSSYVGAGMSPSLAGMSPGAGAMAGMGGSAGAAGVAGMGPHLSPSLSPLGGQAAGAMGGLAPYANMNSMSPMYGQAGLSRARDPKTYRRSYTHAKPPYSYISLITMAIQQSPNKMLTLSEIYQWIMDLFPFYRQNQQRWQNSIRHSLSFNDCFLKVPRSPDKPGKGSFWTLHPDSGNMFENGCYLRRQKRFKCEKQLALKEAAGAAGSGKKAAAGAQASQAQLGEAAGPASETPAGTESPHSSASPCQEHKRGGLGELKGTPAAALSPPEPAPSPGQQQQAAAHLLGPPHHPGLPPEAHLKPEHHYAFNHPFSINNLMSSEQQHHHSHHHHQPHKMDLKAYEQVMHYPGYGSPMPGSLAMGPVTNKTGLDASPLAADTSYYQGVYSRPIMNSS
Sequence of Hepatocyte nuclear factor 6 (Homo sapiens) (Q9UBC0 whole entry, looked up): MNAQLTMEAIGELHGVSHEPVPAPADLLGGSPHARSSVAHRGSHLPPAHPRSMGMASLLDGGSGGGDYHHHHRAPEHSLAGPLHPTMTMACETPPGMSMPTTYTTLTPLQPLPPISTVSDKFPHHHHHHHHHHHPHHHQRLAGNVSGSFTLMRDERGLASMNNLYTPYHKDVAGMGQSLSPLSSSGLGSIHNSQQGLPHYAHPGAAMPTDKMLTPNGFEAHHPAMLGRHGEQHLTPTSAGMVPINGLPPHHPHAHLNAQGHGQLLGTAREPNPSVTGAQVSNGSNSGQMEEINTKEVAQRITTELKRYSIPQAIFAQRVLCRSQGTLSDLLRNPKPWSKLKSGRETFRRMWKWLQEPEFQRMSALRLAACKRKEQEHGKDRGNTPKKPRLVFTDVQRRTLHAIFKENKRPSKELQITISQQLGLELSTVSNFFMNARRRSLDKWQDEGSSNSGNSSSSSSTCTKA

Consider `NC(=O)C1CO1` (stereo not drawn), for which the outcome in [1], in assay [2], in assay [3], in [4], in [5] and in assay [6] was inactive. The call in assay [7], in assay [8], in [9], in assay [10], in assay [11] and in assay [12] was inactive. Besides, the call in assay [13], in assay [14], in assay [15], in assay [16], in [17] and in [18] was inactive.
Take `CCOC(=O)CC`: the result in [1], in [2], in assay [3], in assay [4], in [5] and in assay [6] was inactive. In addition, the result in assay [7], in [9], in [10], in assay [12], in assay [13] and in [14] was inactive. For the same compound, the compound was called inactive in [15], in [16], in assay [17], in [18] and in assay [19].
Regarding `CCC(C)(C)C1CCCCC1OC(C)=O` (stereo not drawn), the result in [1], in assay [2], in assay [3], in assay [4], in [5] and in assay [6] was inactive. The compound was classed as inactive in [7], in assay [8], in assay [9], in assay [12], in [13] and in assay [14]. The outcome in assay [15], in assay [16], in assay [17], in assay [18] and in assay [19] was inactive.
`CC1OC1C1CCC2(C)OC2C1` (stereo not drawn): the result in [1], in assay [2], in [3], in assay [4], in assay [5] and in assay [6] was inactive. The compound was called inactive in assay [7], in assay [8], in assay [9], in assay [11], in assay [12] and in assay [13]. Also, the outcome in assay [14], in assay [15], in assay [16], in assay [18] and in assay [19] was inactive.
For the compound `Clc1nc2ccccc2s1`, the result in [1], in assay [2], in assay [3], in [4], in assay [5] and in [6] was inactive. Besides, the compound was classed as inactive in [7], in assay [8], in assay [9], in assay [10], in [11] and in assay [12]. In addition, the compound was classed as inactive in assay [13], in [14], in assay [15], in assay [16], in [17] and in [18].
Consider `CC(C)c1ccc(C#N)cc1`, for which the outcome in [1], in [2], in [3], in assay [4], in assay [5] and in [6] was inactive. The compound was classed as inactive in [8], in assay [9], in assay [11], in assay [12], in assay [13] and in assay [14]. Further, the compound was classed as inactive in assay [15], in assay [16], in [17], in assay [18] and in [19].
For `O=C(O)c1ccccc1Nc1cccc(C(F)(F)F)c1`, the concentration at half-maximal activity (AC50) in [1] is 89.2 µM (active); in [18] it was 100 µM (active). Besides, the result in assay [2], in assay [3], in assay [4], in [5], in [6] and in assay [7] was inactive. The compound was classed as inactive in assay [8], in assay [9], in assay [11], in assay [12], in assay [13] and in assay [14]. Also, the result in assay [16], in assay [17] and in assay [19] was inactive.
Regarding `CCOC(=O)c1ccccc1C(=C1C=C(Br)C(=O)C(Br)=C1)c1cc(Br)c(O)c(Br)c1`, the AC50 in assay [1] was 108 µM (active); in assay [7], 47.6 µM (active); in assay [9] it was 37.7 µM (active); in assay [10], 62.5 µM (active); in assay [12] it was 28.8 µM (active); in [15] it was 35.8 µM (active). Moreover, the results for the AC50 in assay [17] and in [18] were 20.6 µM (active) and 26.2 µM (active), respectively. Moreover, the outcome in [2], in assay [3], in assay [4], in assay [5], in assay [8] and in [11] was inactive. In addition, the result in assay [13], in [14] and in assay [16] was inactive.
